# According to article PMC5540273 (PLoS ONE, 2017):
# Legend:
# Conditions in all cases: concentration: 1 μM,replicates: in singlicate; n = 1
# [1] = test system: PLK2
# [2] = test system: PLK3
# [3] = test system: PLK4
# [4] = test system: PRKCD
# [5] = test system: PRKCE
# [6] = test system: PRKCH
# [7] = test system: PRKCI
# [8] = test system: PRKCQ
# [9] = test system: PRKD1
# [10] = test system: PRKD2
# [11] = test system: PRKD3
# [12] = test system: PRKG1
# [13] = test system: PRKG2
# [14] = test system: T1, PRKR
# T1 construct: gene EIF2AK2
# [15] = test system: PRKX
# [16] = test system: PRP4
# [17] = test system: T2, PYK2
# T2 construct: gene PTK2B
# [18] = test system: QSK
# [19] = test system: RAF1
# [20] = test system: RET
# 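Further: KINOMEscan kinase panel screen.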
SMILES,%Inh [1] [%],%Inh [2] [%],%Inh [3] [%],%Inh [4] [%],%Inh [5] [%],%Inh [6] [%],%Inh [7] [%],%Inh [8] [%],%Inh [9] [%],%Inh [10] [%],%Inh [11] [%],%Inh [12] [%],%Inh [13] [%],%Inh [14] [%],%Inh [15] [%],%Inh [16] [%],%Inh [17] [%],%Inh [18] [%],%Inh [19] [%],%Inh [20] [%]
FC(F)(F)c1cc(Br)cc(Nc2nccc(-c3cnn4ncccc34)n2)c1 [GW810578],24,13,26,16,4,7,0,1,4,0,0,25,0,0,0,0,80,12,0,0
COc1cc2nccc(Nc3ccc(Oc4ccccc4)cc3)c2cc1OC.Cl [GI261656],0,0,15,0,0,1,0,0,0,0,6,0,0,0,0,48,0,3,11,23
O=C(Nc1ccccc1)c1cccc(Oc2ccc3nccn3n2)c1,5,0,0,0,13,0,5,24,33,0,1,2,0,0,70,0,0,0,78,0
CC(C(=O)NC1CCN(c2ccnc(Nc3ccc(F)cc3)n2)C1)c1ccc(Cl)cc1 (stereo not shown) [GSK1379713],0,0,0,0,3,8,11,21,0,0,2,9,0,0,6,0,,0,0,0
NC(=O)c1ccc(-c2cc3ncnc(SCC(=O)O)c3s2)cc1,0,6,56,0,0,0,0,0,0,0,0,0,0,100,0,44,,0,3,0
NC(=O)Nc1sc(-c2ccc(F)cc2)cc1C(N)=O [GW789449],20,1,26,20,17,0,25,35,0,0,0,6,8,35,0,75,26,0,43,55
COC(=O)c1cccc(NC(=O)NC2CCN(c3ccnc(NCc4ccc(F)cc4)n3)CC2)c1 [GSK1379860],0,0,0,0,0,32,28,26,12,2,25,0,0,0,9,30,9,9,15,9
COc1ccc(Nc2nccc(N3CCC(NC(=O)c4cccc(C#N)c4)C3)n2)cc1 (stereo not shown) [GSK1379730],0,0,0,8,0,36,54,0,0,0,0,12,15,0,0,9,18,2,0,28
CC(=O)c1c(-c2ccncc2)[nH]c(-c2ccncc2)c1C [GW493036],0,0,0,0,25,13,0,0,2,15,100,75,73,0,0,22,0,0,41,26
O=C(NOCC1CC1)c1cc(Br)c(F)c(F)c1Nc1ccc(I)cc1Cl,0,4,0,0,6,0,0,13,0,11,0,0,0,0,0,32,0,0,0,6
COc1cccc(CNC(=O)NC2CCN(c3ccnc(Nc4cc(OC)c(OC)c(OC)c4)n3)C2)c1 (stereo not shown) [GSK1379765],0,0,43,0,17,12,31,37,0,3,0,3,0,0,33,48,0,0,21,19
O=C(Nc1cccc(Oc2ccc3nccn3n2)c1)Nc1cccc(C(F)(F)F)c1,0,0,0,10,0,0,11,9,2,24,20,6,0,0,0,11,3,14,90,86
CN1CCN(CCCNc2nccc(-c3c(-c4ccc(F)cc4)nn4cc(C(N)=O)ccc34)n2)CC1 [GW622475],0,0,10,29,14,22,41,42,65,67,89,6,0,2,8,0,9,30,35,38
Cc1cccc(-c2nc(Nc3ccncc3)c3sccc3n2)n1 [GW869641],20,13,23,20,40,21,32,0,99.3,,90.7,7,14,54,0,0,20,24,4,31
C[C@@H](Oc1cc(-n2cnc3cc(-c4cnn(C)c4)ccc32)sc1C(N)=O)c1ccccc1Cl [GSK580432],99.5,,64,23,1,0,46,35,0,0,0,17,2,0,0,81,0,42,13,90
CS(=O)(=O)c1cccc(CNc2nc(Nc3ccc4c(c3)[C@@H]3C[C@@H]4CNC3=O)ncc2C(F)(F)F)c1,0,0,98.7,0,5,0,8,14,22,28,22,0,0,0,0,10,66,0,0,100
CSc1nccc(-c2c(-c3ccc(F)cc3)ncn2CCCN2CCOCC2)n1.Cl [SB-217146],28,44,5,8,38,0,14,0,0,1,0,0,0,0,0,0,5,5,0,2
OCCn1cc(-c2cnc3nnn(Cc4ccc5ncccc5c4)c3n2)cn1,0,50,4,0,49,0,0,0,5,0,0,0,0,0,0,0,0,0,0,0
Cn1ccc2ncnc(Oc3ccc(NC(=O)Nc4cnn(C(C)(C)C)c4)c(Cl)c3)c21,1,11,31,27,0,0,10,21,0,13,4,9,0,17,3,0,0,0,44,100
C[C@@H](Oc1cc(-n2cnc3ccc(-c4ccncc4)cc32)sc1C(N)=O)c1ccccc1Cl [GSK483724],99.3,,0,8,29,33,40,33,0,0,27,0,0,0,33,23,0,0,11,22
C[C@@H]1CNc2c(sc3ccc4nc(-c5ccc(O)cc5)ccc4c23)C(=O)N1,6,15,90.1,43,46,35,5,59,70,34,43,12,61,0,0,12,19,0,0,13
